We go through eight compounds from PubChem BioAssay.

Activity calls are given as the source filed them.

The nature of test [1]: optical density shifts of acrAB sulA E. coli – strain DRC41, OD650, 48 h, E. coli filamentation inducer project, primary screen (AID 1152).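 Also: E. coli MC1000 strain DRC41 lacking acrAB efflux pump and sulA.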 As to conditions: higher = more signal, called active from +8 up or from −8 down.
Test [2] in a line: probe aLefty1 binding on compound microarray – biochemical, small-molecule microarray, 635/667 nm fluorescence, primary screen (AID 1153).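 Also: score merges spot fluorescence with signal-to-noise ratio from the scanned slide images.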 As to conditions: higher = more signal.
Test [3] can be described thus: plasmodial surface anion channel blockers, osmotic lysis – cell-based, P. falciparum Indochina, OD700, 1 h, primary screen (AID 1154). The following applies: P. falciparum Indochina infected RBC osmotic lysis, higher = more signal, called active from +8 up or from −8 down.
A short description of test [4]: plasmodial surface anion channel blockers, osmotic lysis – cell-based, P. falciparum Indochina, OD700, 2 h, primary screen (AID 1155).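 Also: lysis reports solute entry through the parasite surface anion channel PSAC.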 As to conditions: P. falciparum Indochina infected erythrocytes, higher = more signal, called active from +8 up or from −8 down.
The nature of test [5]: changes in parasitized red cell lysis, either direction – P. falciparum Indochina, OD700, 3 h, PSAC antagonist project, primary screen (AID 1156). The following applies: P. falciparum-infected erythrocytes, osmotic lysis, higher = more signal, called active from +8 up or from −8 down.
A short description of test [6]: plasmodial surface anion channel blockers, osmotic lysis – cell-based, P. falciparum Indochina, OD700, 18 h, primary screen (AID 1157). The following applies: P. falciparum Indochina infected erythrocytes, osmotic lysis OD700, 18 h; higher = more signal, called active from +8 up or from −8 down.
The nature of test [7]: S6 kinase pathway phospho-S6 level changes – cell-based, A549, cytoblot, luminescence, serum-stimulated, primary screen (AID 1158).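 Also: serum-stimulated A549 lung adenocarcinoma cells; signal is phosphorylated S6 detected by cytoblot immunostaining with HRP secondary.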 As to conditions: 5 h, higher = more signal.
Test [8] has as its target NADPH oxidase 2 (Homo sapiens) (UniProt P04839). The experiment in a line: compounds shifting NOX2 Amplex Red fluorescence – cell-based, HEK293-NOX2, PMA-stimulated, NOX inhibitor project, primary screen (AID 1159). Also: test concentration not given here. As to conditions: 45 min, higher = more signal, called active from +8 up or from −8 down.
Test [9] deals with NADPH oxidase 4 (Homo sapiens) (UniProt Q9NPH5). The experiment in a line: compounds shifting NOX4 Amplex Red fluorescence – cell-based, HEK293-NOX4, tetracycline-induced, NOX inhibitor project, primary screen (AID 1160). The following applies: HEK293-NOX4, Amplex Red H2O2 fluorescence, 45 min; higher = more signal, called active from +8 up or from −8 down.
For test [10], the target named is NADPH oxidase 5 (Homo sapiens) (UniProt Q96PH1). The experiment in a line: compounds shifting NOX5 Amplex Red fluorescence – cell-based, HEK293-NOX5, NOX inhibitor project, primary screen (AID 1161). As to conditions: HEK293-NOX5, ionomycin, 45 min, higher = more signal.
Test [11] is described as follows: compound effects on lung adenocarcinoma cell viability – A549, calcein-AM fluorescence, 48 h, basal, profiling panel (AID 1162). Also: test concentration not given here. As to conditions: higher = more signal.
Test [12] in a line: compound effects on differentiated 3T3-L1 adipocyte viability – cell-based, 3T3-L1 adipocytes, calcein-AM fluorescence, 48 h, basal, profiling panel (AID 1163). Also: test concentration not given here. As to conditions: 3T3-L1 adipocytes viability, higher = more signal.
The nature of test [13]: compound effects on hepatocellular carcinoma cell viability – HepG2, calcein-AM fluorescence, 48 h, basal, profiling panel (AID 1164). Also: test concentration not given here. The following applies: higher = more signal.
Test [14] can be described thus: compound effects on multiple myeloma cell viability – MM1S, calcein-AM fluorescence, 48 h, basal, profiling panel (AID 1165). Also: test concentration not given here. As to conditions: higher = more signal.
A short description of test [15]: calcein-AM signal in unstimulated myeloma cells – cell-based, calcein-AM fluorescence, 48 h, PK04 Diversity Set, profiling panel (AID 1166).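 Also: cells grown under basal conditions without added stimulus; test concentration not given here.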 The following applies: RPMI8226 myeloma viability, higher = more signal.
Test [16] can be described thus: JC-1 mitochondrial signal, unstimulated HepG2 cells – cell-based, JC-1 fluorescence, 24 h, 100 nL compound, profiling panel (AID 1167). Also: test concentration not given here. As to conditions: HepG2 mitochondrial potential, higher = more signal.
Test [17] is described as follows: JC-1 mitochondrial signal, unstimulated adipocytes – cell-based, JC-1 fluorescence, 3T3-L1 adipocytes, 24 h, 100 nL compound, profiling panel (AID 1168). Also: test concentration not given here. The following applies: JC-1 mitochondrial fluorescence, higher = more signal, called active from +8 up or from −8 down.
The nature of test [18]: JC-1 mitochondrial signal, unstimulated myeloma cells – cell-based, JC-1 fluorescence, RPMI8226, 24 h, 100 nL compound, profiling panel (AID 1169). Also: test concentration not given here. As to conditions: JC-1 mitochondrial potential fluorescence, higher = more signal.
Test [19] is described as follows: JC-1 mitochondrial signal, unstimulated MM1S myeloma – cell-based, JC-1 fluorescence, 24 h, 100 nL compound, profiling panel (AID 1170). Also: test concentration not given here. As to conditions: MM1S mitochondrial potential, higher = more signal.
The nature of test [20]: resazurin metabolic signal in A549 cells – cell-based, resazurin fluorescence, 24 h, PK04 Diversity Set, profiling panel (AID 1171). Also: test concentration not given here. The following applies: A549 viability, higher = more signal, called active from +8 up or from −8 down.

Chain of NADPH oxidase 5 (Homo sapiens) (Q96PH1 whole entry, looked up): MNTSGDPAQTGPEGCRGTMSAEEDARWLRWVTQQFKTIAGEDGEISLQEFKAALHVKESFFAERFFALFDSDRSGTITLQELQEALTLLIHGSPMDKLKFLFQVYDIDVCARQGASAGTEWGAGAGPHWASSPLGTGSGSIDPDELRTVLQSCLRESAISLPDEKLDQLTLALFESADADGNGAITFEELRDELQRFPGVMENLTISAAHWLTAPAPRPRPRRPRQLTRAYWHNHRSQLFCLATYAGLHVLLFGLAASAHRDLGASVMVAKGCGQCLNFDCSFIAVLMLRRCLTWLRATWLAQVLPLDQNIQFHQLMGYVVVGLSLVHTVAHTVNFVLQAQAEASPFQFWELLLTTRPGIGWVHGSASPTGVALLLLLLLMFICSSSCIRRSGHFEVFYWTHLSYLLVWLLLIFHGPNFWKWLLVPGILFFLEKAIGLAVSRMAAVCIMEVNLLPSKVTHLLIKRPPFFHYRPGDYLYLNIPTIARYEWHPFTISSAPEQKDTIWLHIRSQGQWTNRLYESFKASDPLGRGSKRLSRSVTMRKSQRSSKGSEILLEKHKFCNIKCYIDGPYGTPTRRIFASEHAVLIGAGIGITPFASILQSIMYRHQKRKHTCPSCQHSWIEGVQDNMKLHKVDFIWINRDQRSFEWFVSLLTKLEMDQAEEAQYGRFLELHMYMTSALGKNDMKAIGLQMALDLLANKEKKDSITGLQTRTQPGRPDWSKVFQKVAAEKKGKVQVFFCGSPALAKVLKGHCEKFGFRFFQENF
Chain of NADPH oxidase 2 (Homo sapiens) (P04839 whole entry, looked up): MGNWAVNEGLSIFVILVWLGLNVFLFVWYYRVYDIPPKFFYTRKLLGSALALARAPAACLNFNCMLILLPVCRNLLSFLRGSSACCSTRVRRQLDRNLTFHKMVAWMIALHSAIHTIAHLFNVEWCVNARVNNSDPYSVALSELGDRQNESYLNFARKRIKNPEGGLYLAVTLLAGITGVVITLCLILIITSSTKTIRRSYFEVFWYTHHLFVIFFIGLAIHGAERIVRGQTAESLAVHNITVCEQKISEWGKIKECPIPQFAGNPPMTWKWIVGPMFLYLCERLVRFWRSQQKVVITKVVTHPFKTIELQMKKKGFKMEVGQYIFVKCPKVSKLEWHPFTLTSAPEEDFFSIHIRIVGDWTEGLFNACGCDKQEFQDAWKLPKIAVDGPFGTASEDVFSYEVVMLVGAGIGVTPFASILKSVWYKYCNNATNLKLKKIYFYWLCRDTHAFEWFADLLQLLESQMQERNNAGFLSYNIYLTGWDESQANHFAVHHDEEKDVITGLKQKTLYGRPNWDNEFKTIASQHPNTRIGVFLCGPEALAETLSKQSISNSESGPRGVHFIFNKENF
Chain of NADPH oxidase 4 (Homo sapiens) (Q9NPH5 whole entry, looked up): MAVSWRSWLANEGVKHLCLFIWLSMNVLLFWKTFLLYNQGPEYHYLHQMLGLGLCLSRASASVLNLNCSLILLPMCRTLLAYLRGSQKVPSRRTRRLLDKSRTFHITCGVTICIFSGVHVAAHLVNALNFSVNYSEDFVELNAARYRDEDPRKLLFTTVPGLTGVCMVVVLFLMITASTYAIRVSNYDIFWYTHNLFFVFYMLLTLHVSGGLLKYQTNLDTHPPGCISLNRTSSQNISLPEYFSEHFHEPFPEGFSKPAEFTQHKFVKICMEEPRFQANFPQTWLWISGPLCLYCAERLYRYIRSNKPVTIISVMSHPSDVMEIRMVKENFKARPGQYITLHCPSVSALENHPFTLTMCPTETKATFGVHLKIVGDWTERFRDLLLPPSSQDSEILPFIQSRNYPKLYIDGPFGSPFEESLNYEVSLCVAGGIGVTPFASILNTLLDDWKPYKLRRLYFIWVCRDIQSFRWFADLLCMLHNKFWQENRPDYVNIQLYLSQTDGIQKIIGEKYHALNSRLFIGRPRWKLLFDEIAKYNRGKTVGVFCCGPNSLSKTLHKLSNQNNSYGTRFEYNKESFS

Regarding `[N-]=[N+]=NCc1ccccc1[C@@H]1OC(c2ccc(OCCCO)cc2)=N[C@]1(Cc1ccccc1N=[N+]=[N-])C(=O)N1CCCCC1`, the z-score in [1] was 0.155 (inactive); in test [3], 16.3 (active); in test [4], 2.78 (inactive); in test [5] it was 1.15 (inactive); in [6] it was 0.86 (inactive); in [7], 0.0177. Also, the z-score is -1.45 (inactive) in [8]; 0.924 (inactive) in test [9]; 1.17 in test [10]; -0.135 in test [11]; -0.843 in [12]; 0.461 in [13]. Moreover, the z-score is -2.31 in [14]; -3.75 in test [15]; 0.913 in [16]; -0.922 (inactive) in [17]; -1.19 in test [18]; -2.04 in test [19]. Also, the z-score in test [20] was -0.484 (inactive). The compound also gave a composite z-score in test [2] of 0.358.

As for `O=C1C[C@@](C(=O)NCC(F)(F)F)(c2ccc([N+](=O)[O-])cc2)[C@@H](c2ccc(CO)cc2)N1CC12CC3CC(CC(C3)C1)C2`, the z-score in test [1] is -0.0809 (inactive); in [3] it was 5.86 (inactive); in [4], 0.525 (inactive); in test [5], 2.97 (inactive); in test [6], -0.092 (inactive); in [7] it was 2.16. For the same compound, the z-score in [8] is -0.178 (inactive); in [9], -3.52 (inactive); in test [10] it was -5.17; in test [11], -1.8; in [12], 1.4; in [13], -1.57. Further, the z-score in [14] is -2.72; in test [15] it was -4.39; in test [16], -1.09; in test [17], -1.29 (inactive); in [18], -1.04; in test [19] it was -0.0442. For the same compound, the z-score in test [20] is -2.08 (inactive). The compound further returned a composite z-score in [2] of 0.282.

Take `[N-]=[N+]=NC[C@H](Cc1ccccc1)NC(=O)c1ccccc1`: the z-score was 1.44 (inactive) in [1]; 0.0465 (inactive) in test [3]; 0.872 (inactive) in [4]; 0.264 (inactive) in test [5]; 0.432 (inactive) in test [6]; -0.282 in test [7]. Moreover, the z-score in test [8] was 0.192 (inactive); in test [9] it was -0.441 (inactive); in test [10], 0.122; in test [11] it was 0.431; in test [12] it was 0.474; in test [13], 0.611. Further, the z-score in test [14] is 0.357; in test [15], 0.661; in test [16], 0.581; in test [17] it was 0.219 (inactive); in [18], -0.0299; in test [19] it was 0.171. In [20], the z-score was 1.19 (inactive). The composite z-score in [2] was determined as 0.0606.

As for `[N-]=[N+]=Nc1ccccc1C[C@]1(C(=O)O)N=C(c2ccc(OCCCO)cc2)O[C@H]1c1ccccc1`, the z-score was 0.174 (inactive) in [1]; 18.4 (active) in [3]; 2.83 (inactive) in [4]; 1.35 (inactive) in test [5]; 0.589 (inactive) in test [6]; -0.138 in test [7]. The z-score in test [8] is 0.22 (inactive); in test [9], 0.818 (inactive); in [10] it was 0.857; in test [11], 0.855; in [12], -0.221; in test [13] it was 1.28. The z-score was 0.565 in test [14]; 0.272 in [15]; -0.924 in [16]; -0.297 (inactive) in test [17]; -0.954 in test [18]; -0.547 in test [19]. In addition, in [20], the z-score is -0.605 (inactive). This compound had a composite z-score in test [2] of -0.007.

On to `COC(=O)[C@@]1(Cc2ccc(F)cc2)[C@H]2c3cc(C(=O)N(C)C)n(Cc4c(CO)[nH]cc(C)c4=O)c3C[C@H]2CN1C(=O)c1ccccc1`, for which the z-score is -1.35 (inactive) in test [1]; 0.756 (inactive) in test [3]; 0.19 (inactive) in test [4]; 0.865 (inactive) in test [5]; 0.816 (inactive) in [6]; -0.122 in test [7]. For the same compound, the z-score in [8] is 0.31 (inactive); in [9], -0.0408 (inactive); in test [10], -3.5; in test [11], -0.108; in test [12], 0.837; in test [13] it was -0.554. Also, the z-score in test [14] is -1.33; in test [15], -0.372; in test [16] it was -0.3; in test [17], -0.91 (inactive); in [18], -0.00352; in test [19], -0.895. In [20], the z-score was -1.42 (inactive). The composite z-score in test [2] was found to be 0.0752.

For the compound `CC(C)C(=C=CC[C@H](O)c1cccc(OCCO)c1)CCO`, the z-score was 1.09 (inactive) in test [1]; 1.77 (inactive) in test [3]; -1.04 (inactive) in test [4]; -1.42 (inactive) in test [5]; -1.95 (inactive) in [6]; 0.28 in [7]. Moreover, the z-score in test [8] was -0.24 (inactive); in [9] it was 0.17 (inactive); in test [10] it was -1.29; in [11], 0.211; in test [12], 0.786; in test [13], 0.401. Moreover, the z-score is 0.214 in [14]; 0.292 in [15]; 0.434 in test [16]; -0.599 (inactive) in [17]; 0.6 in [18]; -0.373 in test [19]. Besides, in [20], the z-score was 1.21 (inactive). Besides, the composite z-score in test [2] was -0.116.

On to `COc1cc(NN2C(C(O)c3ccccc3)C=CC3C(=O)N(C)C(=O)C32)cc(OC)c1OC` (stereo not given), for which the z-score in test [1] was -1.05 (inactive); in test [3], 0.758 (inactive); in [4] it was 0.34 (inactive); in [5], 1.21 (inactive); in [6] it was -0.447 (inactive); in [7], 1.44. Also, the z-score in test [8] was -3.07 (inactive); in [9], -5.77 (inactive); in test [10], -6.19; in [11], -0.209; in test [12], 0.68; in test [13], -0.131. Besides, the z-score was -1.34 in test [14]; -0.589 in test [15]; -0.944 in [16]; 0.215 (inactive) in test [17]; -0.413 in [18]; -1.54 in [19]. In addition, the z-score in test [20] is -1.52 (inactive). The same compound came in with a composite z-score in test [2] of 0.0455.

On to `C=C[C@@H](OC)[C@H](OC(=O)Nc1ccc(OC)cc1)c1ccc(OC)c(O)c1`, for which the z-score was 0.139 (inactive) in test [1]; 2.48 (inactive) in test [3]; 0.96 (inactive) in test [4]; 0.0081 (inactive) in [5]; 0.45 (inactive) in test [6]; -0.0451 in [7]. Also, the z-score is -2.52 (inactive) in test [8]; -1.04 (inactive) in [9]; -1.2 in test [10]; -0.464 in test [11]; 0.605 in test [12]; -0.192 in [13]. Further, the z-score was -0.0794 in test [14]; 1.05 in [15]; -0.733 in [16]; 0.141 (inactive) in [17]; 0.616 in [18]; 0.454 in test [19]. Also, in test [20], the z-score is 0.376 (inactive). In addition, the composite z-score in test [2] is -0.123.
